Assay results published in the supplement of paper PMC12819154, “High-throughput peptide-centric local stability assay extends protein–ligand identification to membrane proteins, tissues and bacteria” (Nature Structural & Molecular Biology, 2025).

What follows are targets tested with CN[C@@H]1C[C@H]2O[C@@](C)([C@@H]1OC)n1c3ccccc3c3c4c(c5c6ccccc6n2c5c31)C(=O)NC4 [staurosporine] (assay: log2 fold change of tryptic peptide abundance, ligand vs vehicle (limited proteolysis) (log2 ratio); higher = more trypsin-susceptible (destabilized)). Conditions: ligand concentration: 20 uM; sample: K562 cleared lysate; digestion: 4 min, 22 C (HT-PELSA RT4min, Orbitrap Astral).

UniProt P11274, sequence (P11274 whole entry): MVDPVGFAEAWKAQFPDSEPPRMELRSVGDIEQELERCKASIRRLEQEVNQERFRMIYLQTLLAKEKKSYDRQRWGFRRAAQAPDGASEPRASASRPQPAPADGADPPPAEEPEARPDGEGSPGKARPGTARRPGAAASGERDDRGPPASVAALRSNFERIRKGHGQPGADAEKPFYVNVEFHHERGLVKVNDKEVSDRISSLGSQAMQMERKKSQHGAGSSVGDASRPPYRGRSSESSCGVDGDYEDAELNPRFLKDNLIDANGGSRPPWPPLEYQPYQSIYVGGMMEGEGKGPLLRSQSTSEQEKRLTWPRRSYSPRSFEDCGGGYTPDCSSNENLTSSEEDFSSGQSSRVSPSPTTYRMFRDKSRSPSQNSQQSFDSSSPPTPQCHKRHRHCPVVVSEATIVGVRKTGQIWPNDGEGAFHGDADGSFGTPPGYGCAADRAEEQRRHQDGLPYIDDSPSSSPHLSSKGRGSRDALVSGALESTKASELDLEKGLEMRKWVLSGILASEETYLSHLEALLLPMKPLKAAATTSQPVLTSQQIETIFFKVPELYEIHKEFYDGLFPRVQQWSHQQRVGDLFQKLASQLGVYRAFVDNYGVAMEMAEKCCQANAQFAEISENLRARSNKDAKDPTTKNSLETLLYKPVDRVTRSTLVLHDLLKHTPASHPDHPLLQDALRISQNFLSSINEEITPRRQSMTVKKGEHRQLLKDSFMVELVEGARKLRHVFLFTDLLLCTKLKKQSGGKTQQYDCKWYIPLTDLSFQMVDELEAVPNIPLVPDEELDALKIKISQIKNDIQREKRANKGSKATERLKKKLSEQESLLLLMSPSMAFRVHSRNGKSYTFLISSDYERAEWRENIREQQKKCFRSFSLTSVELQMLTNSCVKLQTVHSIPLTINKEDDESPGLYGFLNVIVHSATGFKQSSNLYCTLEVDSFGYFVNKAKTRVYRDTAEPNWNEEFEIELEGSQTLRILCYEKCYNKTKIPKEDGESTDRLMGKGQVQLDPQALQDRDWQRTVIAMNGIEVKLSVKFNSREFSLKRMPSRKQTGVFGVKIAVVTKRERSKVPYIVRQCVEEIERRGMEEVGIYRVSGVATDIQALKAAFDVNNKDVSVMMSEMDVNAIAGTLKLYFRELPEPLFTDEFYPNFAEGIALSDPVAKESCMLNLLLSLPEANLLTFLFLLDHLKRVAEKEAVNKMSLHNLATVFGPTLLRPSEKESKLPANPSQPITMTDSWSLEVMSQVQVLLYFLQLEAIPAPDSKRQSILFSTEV
UniProt P19525, sequence (P19525 whole entry): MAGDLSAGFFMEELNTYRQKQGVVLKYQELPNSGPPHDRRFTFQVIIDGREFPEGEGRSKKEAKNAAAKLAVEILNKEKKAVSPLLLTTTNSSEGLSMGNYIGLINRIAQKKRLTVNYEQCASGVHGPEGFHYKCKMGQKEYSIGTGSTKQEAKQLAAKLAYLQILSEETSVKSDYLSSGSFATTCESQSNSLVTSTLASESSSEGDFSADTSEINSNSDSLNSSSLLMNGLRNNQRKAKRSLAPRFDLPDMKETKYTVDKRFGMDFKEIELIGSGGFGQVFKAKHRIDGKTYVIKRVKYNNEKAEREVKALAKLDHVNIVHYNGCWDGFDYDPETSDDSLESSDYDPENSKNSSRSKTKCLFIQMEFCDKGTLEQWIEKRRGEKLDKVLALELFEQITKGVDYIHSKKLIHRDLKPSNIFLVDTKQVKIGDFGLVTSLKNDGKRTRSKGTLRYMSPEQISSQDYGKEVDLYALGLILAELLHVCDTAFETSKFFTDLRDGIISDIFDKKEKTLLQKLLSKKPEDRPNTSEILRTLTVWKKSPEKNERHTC
UniProt P84022, sequence (P84022 whole entry, looked up): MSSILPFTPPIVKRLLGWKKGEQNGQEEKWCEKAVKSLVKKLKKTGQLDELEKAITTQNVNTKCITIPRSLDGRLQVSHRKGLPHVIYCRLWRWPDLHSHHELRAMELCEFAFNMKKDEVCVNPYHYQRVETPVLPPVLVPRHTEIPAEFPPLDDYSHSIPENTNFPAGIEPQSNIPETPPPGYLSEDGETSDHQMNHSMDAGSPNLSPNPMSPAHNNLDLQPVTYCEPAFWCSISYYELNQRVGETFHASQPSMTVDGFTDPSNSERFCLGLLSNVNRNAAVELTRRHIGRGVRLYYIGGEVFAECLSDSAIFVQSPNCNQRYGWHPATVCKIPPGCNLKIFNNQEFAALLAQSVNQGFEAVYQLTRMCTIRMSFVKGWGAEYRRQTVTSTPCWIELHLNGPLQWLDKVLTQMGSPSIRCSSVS
UniProt P16591, sequence (P16591 whole entry, looked up): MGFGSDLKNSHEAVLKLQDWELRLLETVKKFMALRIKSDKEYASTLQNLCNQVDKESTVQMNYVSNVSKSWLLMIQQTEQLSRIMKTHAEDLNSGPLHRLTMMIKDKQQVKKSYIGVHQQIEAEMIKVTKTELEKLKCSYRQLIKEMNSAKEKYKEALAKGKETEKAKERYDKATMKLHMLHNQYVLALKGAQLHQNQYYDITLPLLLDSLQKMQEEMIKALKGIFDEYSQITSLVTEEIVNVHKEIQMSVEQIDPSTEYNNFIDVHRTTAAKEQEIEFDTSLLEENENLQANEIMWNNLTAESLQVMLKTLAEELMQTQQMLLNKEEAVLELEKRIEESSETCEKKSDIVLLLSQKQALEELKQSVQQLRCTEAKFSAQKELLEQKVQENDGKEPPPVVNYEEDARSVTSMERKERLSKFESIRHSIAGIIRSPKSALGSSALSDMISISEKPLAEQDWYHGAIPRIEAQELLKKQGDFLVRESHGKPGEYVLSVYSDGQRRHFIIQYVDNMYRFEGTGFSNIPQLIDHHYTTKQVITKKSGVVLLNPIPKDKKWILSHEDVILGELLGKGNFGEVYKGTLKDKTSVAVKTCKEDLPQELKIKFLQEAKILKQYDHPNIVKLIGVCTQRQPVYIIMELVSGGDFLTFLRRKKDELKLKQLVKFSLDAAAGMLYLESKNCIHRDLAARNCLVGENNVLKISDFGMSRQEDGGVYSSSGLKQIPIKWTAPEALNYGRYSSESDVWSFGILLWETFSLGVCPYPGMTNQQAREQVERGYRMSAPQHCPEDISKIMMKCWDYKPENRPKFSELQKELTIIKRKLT
UniProt Q9UJV9, sequence (Q9UJV9 whole entry): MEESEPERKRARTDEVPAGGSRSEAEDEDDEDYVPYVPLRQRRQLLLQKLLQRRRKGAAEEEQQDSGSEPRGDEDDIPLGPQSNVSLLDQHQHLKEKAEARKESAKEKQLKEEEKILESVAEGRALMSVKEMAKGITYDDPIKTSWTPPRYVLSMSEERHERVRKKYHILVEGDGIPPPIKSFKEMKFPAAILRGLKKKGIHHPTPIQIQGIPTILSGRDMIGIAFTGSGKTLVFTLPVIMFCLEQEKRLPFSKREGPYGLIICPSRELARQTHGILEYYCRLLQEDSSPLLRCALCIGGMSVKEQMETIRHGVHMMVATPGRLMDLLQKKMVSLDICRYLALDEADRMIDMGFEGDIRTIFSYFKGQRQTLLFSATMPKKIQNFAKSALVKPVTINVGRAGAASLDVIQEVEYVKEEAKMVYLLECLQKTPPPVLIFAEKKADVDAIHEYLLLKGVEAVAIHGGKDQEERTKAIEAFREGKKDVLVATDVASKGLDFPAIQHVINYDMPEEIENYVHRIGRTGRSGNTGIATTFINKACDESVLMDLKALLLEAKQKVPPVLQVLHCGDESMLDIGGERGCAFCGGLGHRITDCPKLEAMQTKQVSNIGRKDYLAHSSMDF
UniProt P57071, sequence (P57071 whole entry): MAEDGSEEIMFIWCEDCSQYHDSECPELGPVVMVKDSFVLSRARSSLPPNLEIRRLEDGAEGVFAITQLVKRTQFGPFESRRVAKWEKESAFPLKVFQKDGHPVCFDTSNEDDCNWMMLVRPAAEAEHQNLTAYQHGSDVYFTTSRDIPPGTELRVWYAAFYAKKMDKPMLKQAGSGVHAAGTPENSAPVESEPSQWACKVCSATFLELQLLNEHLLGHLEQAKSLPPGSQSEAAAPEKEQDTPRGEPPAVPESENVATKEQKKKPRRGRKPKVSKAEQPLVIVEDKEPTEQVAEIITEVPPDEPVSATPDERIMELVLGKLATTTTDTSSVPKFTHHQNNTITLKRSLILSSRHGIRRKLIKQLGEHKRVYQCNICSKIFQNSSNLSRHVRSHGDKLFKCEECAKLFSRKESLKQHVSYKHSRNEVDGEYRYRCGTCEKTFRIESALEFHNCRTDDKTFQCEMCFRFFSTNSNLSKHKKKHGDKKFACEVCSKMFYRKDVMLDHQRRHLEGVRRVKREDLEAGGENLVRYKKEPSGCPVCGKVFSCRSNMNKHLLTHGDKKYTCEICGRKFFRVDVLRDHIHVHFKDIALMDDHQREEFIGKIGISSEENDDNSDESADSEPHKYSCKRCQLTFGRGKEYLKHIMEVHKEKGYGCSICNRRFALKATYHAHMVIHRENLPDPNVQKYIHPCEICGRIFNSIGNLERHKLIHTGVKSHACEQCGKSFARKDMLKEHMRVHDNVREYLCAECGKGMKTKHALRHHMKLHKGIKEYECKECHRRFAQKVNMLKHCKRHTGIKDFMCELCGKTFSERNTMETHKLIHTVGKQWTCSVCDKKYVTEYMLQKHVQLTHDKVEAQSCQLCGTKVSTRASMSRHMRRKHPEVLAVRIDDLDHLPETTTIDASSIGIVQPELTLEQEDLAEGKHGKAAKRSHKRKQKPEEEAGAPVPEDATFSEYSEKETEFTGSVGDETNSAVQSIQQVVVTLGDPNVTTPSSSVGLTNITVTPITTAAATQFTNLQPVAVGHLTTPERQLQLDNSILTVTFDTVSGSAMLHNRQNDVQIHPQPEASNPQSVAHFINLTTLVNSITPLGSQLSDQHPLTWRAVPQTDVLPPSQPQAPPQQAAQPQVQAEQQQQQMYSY

Target | log2 fold change
CDKN1C (peptide sequence: SLFGPVDHEELSR, peptide start residue: 32) (UniProt P49918) | 1.39
BCR (peptide sequence: RAAQAPDGASEPR, peptide start residue: 79) (UniProt P11274) | 0.577
UniProt Q9BVS4 (peptide sequence: VLTAVEMGMK, peptide start residue: 19) | -1.57
UniProt Q9Y2K2 (peptide sequence: IGYYEIDR, peptide start residue: 63) | -3.15
FER (peptide sequence: NCLVGENNVLK, peptide start residue: 689) (UniProt P16591) | -0.84
DDX41 (peptide sequence: TDEVPAGGSR, peptide start residue: 13) (UniProt Q9UJV9) | 0.553
PRDM15 (peptide sequence: VKREDLEAGGENLVR, peptide start residue: 882) (UniProt P57071) | -1.86
PRPF4B (peptide sequence: QHLCLVFEPLSMNLR, peptide start residue: 761) (UniProt Q13523) | -0.779
UniProt P62913 (peptide sequence: KLCLNICVGESGDR, peptide start residue: 19) | -0.237
UniProt P19525 (peptide sequence: IGDFGLVTSLK, peptide start residue: 430) | -1.42
UniProt P84022 (peptide sequence: TGQLDELEK, peptide start residue: 45) | 0.887
